Each structure is given as a SMILES string. “And” between values parts separate entries of the source, which are not always exact repeats. Equal values may be shown once. Values without a mark were called inactive. Records with an inconclusive call do not appear. The source made the active and inactive calls. Unless noted, calls come from the whole dose curve; as a rule, active = well fitted curve in the direction sought with a large enough effect; inconclusive = small, poorly fitted or top-dose-only effect, or another doubt; inactive = no such curve, though single readings can be large; an effect the other way counts as inactive or inconclusive.

Our source for the Potency, outcome and activity change, negative = inhibition values is PubChem BioAssay (NCATS).

The target of assay [1] is Cytochrome P450 1A2 (Homo sapiens) (UniProt P05177). Put plainly: p450-cyp1a2 (AID 410; calls by dose curve; note: potency is the fitted concentration of half-maximal effect;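 for activity change, negative = inhibition: -100% = full effect of reference inhibitor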). The method, boiled down:
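20nM CYP1A2 with 100uM Luciferin-ME (at Km) in 100mM KPO4; compound preincubated 10 min, NADPH regeneration added, 60 min at room temperature. Luciferin quantified by luminescence after detection reagent; normalized to 57 uM furafylline.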

Assay [2] deals with Glucocorticoid receptor (Homo sapiens) (UniProt P04150). Put plainly: GR-GFP Redistribution (AID 450;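 active = compounds whose dose series gives a full or clear partial fitted curve of increased nuclear translocation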; note: potency is the fitted concentration of half-maximal effect). Conditions: U2OS GR-GFP nuclear translocation, laser cytometry, 2 h.
Glucocorticoid receptor (Homo sapiens), sequence (P04150 whole entry, looked up): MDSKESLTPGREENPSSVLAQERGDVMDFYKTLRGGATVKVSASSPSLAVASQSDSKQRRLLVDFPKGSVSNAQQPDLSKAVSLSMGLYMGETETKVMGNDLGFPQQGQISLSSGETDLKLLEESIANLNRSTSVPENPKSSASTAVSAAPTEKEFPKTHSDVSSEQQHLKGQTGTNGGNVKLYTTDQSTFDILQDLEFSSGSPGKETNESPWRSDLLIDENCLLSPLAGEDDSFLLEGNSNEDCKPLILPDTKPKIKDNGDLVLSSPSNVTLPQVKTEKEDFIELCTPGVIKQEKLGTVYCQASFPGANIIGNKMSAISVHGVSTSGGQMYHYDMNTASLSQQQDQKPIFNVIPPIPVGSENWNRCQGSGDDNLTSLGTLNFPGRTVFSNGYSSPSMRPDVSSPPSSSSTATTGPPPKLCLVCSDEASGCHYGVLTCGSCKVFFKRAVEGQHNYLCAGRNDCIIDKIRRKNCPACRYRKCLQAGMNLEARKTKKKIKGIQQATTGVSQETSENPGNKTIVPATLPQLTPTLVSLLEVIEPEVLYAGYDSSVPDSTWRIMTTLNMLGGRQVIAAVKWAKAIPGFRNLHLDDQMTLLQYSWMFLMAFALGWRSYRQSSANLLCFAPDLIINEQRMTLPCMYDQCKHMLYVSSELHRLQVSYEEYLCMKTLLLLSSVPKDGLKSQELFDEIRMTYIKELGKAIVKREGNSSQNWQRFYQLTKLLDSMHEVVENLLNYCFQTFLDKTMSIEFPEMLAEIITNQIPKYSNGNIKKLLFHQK
Assay [3] has the same target. Put plainly: GR-EFC Redistribution (AID 451; calls by dose curve; note: potency is the fitted concentration of half-maximal effect). Conditions: CHO-K1 GR-EFC translocation, beta-gal luminescence, 2 h. The method, boiled down:
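CHO-K1 cells expressing nuclear EA and GR-ED fragments of b-gal; compounds titrated up to 46 uM final, 2 h at 37 C. GR nuclear translocation read as complemented b-gal luminescence after 1 h RT detection.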

Assay [4] deals with Mitogen-activated protein kinase 10 (Mus musculus) (UniProt Q61831). Put plainly: JNK3 AlphaScreen Assay (AID 530; active = well fitted curve in either direction with a large enough effect, not every such curve was filed as active;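 note: kinase came from lysate of stimulated human HepG2 cells; signal reports phosphorylation of biotinylated GST-cJun 1-79 at Ser73 with 10 µM ATP; % is set by controls: 0 for no effect and ±100 for the full control effect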). The method, boiled down:
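Pre-activated (IL-1β/TNFα) JNK3 in HepG2 lysates phosphorylates biotin-GST-cJun(1-79), 10 uM ATP; anti-phospho-cJun(Ser73) AlphaScreen read at room temperature, pH 7.6 Tris buffer. Compounds pre-incubated 15 min as titrations.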
(In general: Bead proximity is the source of the signal in Alpha formats.)

Assay [5] concerns the target 3',5'-cyclic-AMP phosphodiesterase 4B (Homo sapiens) (UniProt Q07343). Nature of the assay: qHTS Assay for Inhibitors of PDE-IV (AID 607; active = well fitted activation curve with a large enough effect in the main read-out, with a control signal flat, not every such curve was filed as active; note: % of control where 0% means no effect). In a few lines:
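Cell-based read-out of cAMP via a modified cyclic nucleotide-gated channel and membrane potential dye (535/590 nm) in HEK293 cells expressing PDE4 endogenously. Compounds tested up to 22.9 uM final; 100 uM RO 20-1724 reference.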

For assay [6], the target named is DNA dC->dU-editing enzyme APOBEC-3G (Homo sapiens) (UniProt Q9HC16). Nature of the assay: qHTS for inhibitors of Vif-A3G interactions: Validation (AID 588379). Note: 0% is about no effect. In a few lines: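 HeLa cells stably expressing Vif and A3G-eYFP, 700 cells/well, incubated overnight at 37 deg C, then exposed to compound overnight at 37 deg C. Inhibition of Vif-mediated degradation read as increased yellow fluorescence (Ex 488/Em 500-530) by laser-scanning cytometry.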
DNA dC->dU-editing enzyme APOBEC-3G (Homo sapiens), sequence (Q9HC16 whole entry, looked up): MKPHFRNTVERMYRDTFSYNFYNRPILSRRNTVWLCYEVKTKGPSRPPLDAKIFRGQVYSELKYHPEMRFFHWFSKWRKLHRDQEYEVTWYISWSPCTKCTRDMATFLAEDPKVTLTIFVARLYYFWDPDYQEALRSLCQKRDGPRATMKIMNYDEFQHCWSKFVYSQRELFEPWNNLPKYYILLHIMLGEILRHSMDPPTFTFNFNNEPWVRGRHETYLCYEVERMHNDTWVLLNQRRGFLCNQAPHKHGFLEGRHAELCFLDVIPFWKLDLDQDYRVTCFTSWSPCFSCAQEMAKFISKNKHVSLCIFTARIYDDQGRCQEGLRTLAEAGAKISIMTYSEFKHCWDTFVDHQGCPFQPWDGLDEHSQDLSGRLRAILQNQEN
A general note: qHTS replaces the single test concentration by a dilution series.

Assay [7] in a line: NFAT Signaling Pathway (AID 444; active = well fitted curve in either direction with a large enough effect, not every such curve was filed as active;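 note: carbachol stimulus at about its EC50 of 1 µM final; % is set by controls: 0 for no effect and ±100 for the full control effect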). Particulars: Jurkat NFAT-bla M1, carbachol, beta-lactamase ratio, 5 h; at 17.2 µM (top of the series) unless noted. The method, boiled down:
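Jurkat cells with NFAT-driven β-lactamase reporter and co-expressed M1 receptor, stimulated with carbachol (final 1 uM, ~EC50), compound titration, 5 h at 37 °C. CCF4 loaded 1 h at RT; 460/530 nm ratio gave %activity and AC50.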

A short description of assay [8]: Stat Signaling Pathway (AID 446; active = well fitted curve in either direction with a large enough effect, not every such curve was filed as active;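 note: ME-180 cervical cancer cells given 40 pM IL-6 alongside compound; SIE-controlled beta-lactamase reporter measured as 460/530 nm FRET emission ratio; % is set by controls: 0 for no effect and ±100 for the full control effect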). The method, boiled down:
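Reporter line: ME-180 cervical carcinoma, SIE-beta-lactamase. Treatment: compound with 40 pM IL-6, 5 hrs, 37 C, in low-serum OPTI-MEM with 10 mM HEPES pH 7.3. Detection: 460/530 nm fluorescence.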

For assay [9], the target named is Cytochrome P450 3A4 (Homo sapiens) (UniProt P08684). Put plainly: qHTS Assay for Inhibitors and Substrates of Cytochrome P450 3A4 (AID 884). Note: potency is the fitted concentration of half-maximal effect; nearly all actives have a fitted effect of over 50% in size. In a few lines:
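20 nM human CYP3A4 with 25 uM Luciferin-PPXE (at KM) in 200 mM KPO4, preincubated 10 min with compound; NADPH regeneration started a 60 min RT reaction. Luciferin detected by luminescence, normalized to 57 uM ketoconazole as full inhibition.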

For assay [10] the target is unchanged. Nature of the assay: qHTS Assay for Activators of Cytochrome P450 3A4 (AID 885). Note: nearly all actives have a fitted effect of over 65% in size. The method, boiled down:
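Signal was normalized against complete inhibition by 57 uM ketoconazole. The reaction used 20nM CYP3A4 with 25uM Luciferin-PPXE, 10-min compound preincubation and a 60-min NADPH-supported step at RT.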

Assay [11] concerns the target Cytochrome P450 2D6 (Homo sapiens) (UniProt P10635). Nature of the assay: qHTS Assay for Inhibitors and Substrates of Cytochrome P450 2D6 (AID 891). Note: potency is the fitted concentration of half-maximal effect; nearly all actives have a fitted effect of over 60% in size. In a few lines:
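Human CYP2D6 (5 nM) with 30 uM Luciferin-ME EGE (at Km) in 100 mM KPO4, compound preincubated 10 min, then NADPH regeneration system for 60 min at room temperature. Luciferin read by luminescence; normalized to 1.43 uM quinidine.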

Assay [12] concerns the target Luciferin 4-monooxygenase (Photinus pyralis) (UniProt P08659). Nature of the assay: Biochemical firefly luciferase enzyme assay for NPC (AID 624030).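 Note: purified P. pyralis luciferase at 10 nM with luciferin and ATP substrate; 0% = DMSO and -100% = full luciferase inhibition by PTC124 control; nearly all actives have a fitted effect of over 70% in size.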 The method, boiled down:
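Purified P. pyralis luciferase at 10 nM in 50 mM Tris Acetate (final), luminescence read within 5 minutes of enzyme addition to compounds. Activity normalised to PTC124 versus DMSO; concentration-response curves classed by r2, magnitude and activity.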

Assay [13] in a line: S16 Schwann cell viability assay (CellTiter-Glo assay) (AID 624031).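 Note: native untransfected S16 rat Schwann cells; plate controls were DMSO-treated cells for no effect and cell-free wells for full effect; nearly all actives have a fitted effect of over 70% in size.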 The method, boiled down:
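Concentration-effect curves come from CellTiter-Glo luminescence of S16 rat Schwann cells after 24 h compound exposure. Each reading was normalized to DMSO wells (0%) and wells without cells, and curves were ranked by r2 and response magnitude.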
On the technique in general: ATP-based viability assays read luminescence as a measure of living cells.

Assay [14] can be described thus: S16 Schwann cell PMP22 intronic element firefly luciferase assay (AID 624032).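 Note: plate controls were DMSO for no effect and PTC124 positive control mean for full effect; nearly all actives have a fitted effect of over 30% in size.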 In a few lines:
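Rat S16 Schwann cells stably carrying firefly luciferase driven by a PMP22 intronic element, in 10% FBS, treated 24 h at 37 C. ONE-Glo luminescence normalized to PTC124 control and DMSO (0%); curves classed by r2, magnitude and activity.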

The next assay concerns CP215. Put plainly: qHTS profiling for inhibitors of Plasmodium falciparum proliferation (AID 504749). Note: nearly all actives have a fitted effect of over 60% in size. Note: potency is the fitted concentration of half-maximal effect. Particulars: P. falciparum in erythrocytes, SYBR Green DNA, 72 h; series mostly up to 12.8 µM. The method, boiled down: (§1)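 P. falciparum-infected erythrocytes (0.3% parasitemia, 2.5% hematocrit) incubated with compound 72 h at 37 C, 5% CO2. Parasite DNA detected by SYBR Green after lysis, overnight at room temperature; normalised to 0.29 uM artemisinin and DMSO.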

In another assay the test system is GB4. The assay is described as above. Conditions: P. falciparum in erythrocytes, SYBR Green DNA, 72 h; series mostly up to 12.8 µM. In a few lines:
as §1

Another assay relates to 7G8. The description is as above. Particulars: P. falciparum in erythrocytes, SYBR Green DNA, 72 h; series mostly up to 12.8 µM. In a few lines:
as §1

In another assay the test system is DIV14. The description is as above. Conditions: P. falciparum in erythrocytes, SYBR Green DNA, 72 h; series mostly up to 12.8 µM. The method, boiled down:
as §1

A further assay deals with W2. The description is as above. Conditions: P. falciparum in erythrocytes, SYBR Green DNA, 72 h; series mostly up to 12.8 µM. In a few lines:
as §1

The next assay deals with DFO2036. Described as above. Particulars: P. falciparum in erythrocytes, SYBR Green DNA, 72 h; series mostly up to 12.8 µM. In a few lines: as §1

3',5'-cyclic-AMP phosphodiesterase 4B (Homo sapiens), sequence (Q07343 whole entry, looked up): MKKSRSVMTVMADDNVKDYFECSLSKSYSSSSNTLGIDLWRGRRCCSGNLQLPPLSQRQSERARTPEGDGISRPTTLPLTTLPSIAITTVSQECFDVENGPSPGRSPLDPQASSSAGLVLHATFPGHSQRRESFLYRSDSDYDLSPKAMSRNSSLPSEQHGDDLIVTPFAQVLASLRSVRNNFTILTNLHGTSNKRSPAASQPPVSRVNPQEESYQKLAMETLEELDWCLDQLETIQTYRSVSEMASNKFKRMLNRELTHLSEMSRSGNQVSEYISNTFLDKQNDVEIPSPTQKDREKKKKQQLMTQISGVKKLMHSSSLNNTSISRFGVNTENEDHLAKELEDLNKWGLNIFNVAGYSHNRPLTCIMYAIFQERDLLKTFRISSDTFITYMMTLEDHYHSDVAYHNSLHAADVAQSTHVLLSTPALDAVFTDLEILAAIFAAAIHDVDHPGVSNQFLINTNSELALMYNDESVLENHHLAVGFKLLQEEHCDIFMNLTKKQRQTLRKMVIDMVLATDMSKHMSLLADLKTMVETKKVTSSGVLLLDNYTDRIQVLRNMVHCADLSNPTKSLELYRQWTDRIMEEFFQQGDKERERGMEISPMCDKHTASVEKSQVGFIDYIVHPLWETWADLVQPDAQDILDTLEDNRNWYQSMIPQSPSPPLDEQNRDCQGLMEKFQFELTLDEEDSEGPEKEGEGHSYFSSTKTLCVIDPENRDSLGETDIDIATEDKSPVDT
Cytochrome P450 3A4 (Homo sapiens), sequence (P08684 whole entry, looked up): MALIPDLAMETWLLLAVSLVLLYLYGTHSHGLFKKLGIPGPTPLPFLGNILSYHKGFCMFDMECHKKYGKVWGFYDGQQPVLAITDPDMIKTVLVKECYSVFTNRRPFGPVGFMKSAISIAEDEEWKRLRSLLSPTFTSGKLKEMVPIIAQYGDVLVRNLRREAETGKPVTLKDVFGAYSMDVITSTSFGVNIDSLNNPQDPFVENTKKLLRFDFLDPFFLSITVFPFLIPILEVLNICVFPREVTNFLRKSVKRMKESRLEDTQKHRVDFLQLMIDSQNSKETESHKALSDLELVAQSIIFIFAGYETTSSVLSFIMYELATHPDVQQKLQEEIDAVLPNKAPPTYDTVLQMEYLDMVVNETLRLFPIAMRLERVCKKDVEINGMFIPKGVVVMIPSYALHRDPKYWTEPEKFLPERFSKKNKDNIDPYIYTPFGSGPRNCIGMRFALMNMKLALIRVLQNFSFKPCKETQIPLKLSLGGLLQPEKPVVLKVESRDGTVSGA
Cytochrome P450 1A2 (Homo sapiens), sequence (P05177 whole entry, looked up): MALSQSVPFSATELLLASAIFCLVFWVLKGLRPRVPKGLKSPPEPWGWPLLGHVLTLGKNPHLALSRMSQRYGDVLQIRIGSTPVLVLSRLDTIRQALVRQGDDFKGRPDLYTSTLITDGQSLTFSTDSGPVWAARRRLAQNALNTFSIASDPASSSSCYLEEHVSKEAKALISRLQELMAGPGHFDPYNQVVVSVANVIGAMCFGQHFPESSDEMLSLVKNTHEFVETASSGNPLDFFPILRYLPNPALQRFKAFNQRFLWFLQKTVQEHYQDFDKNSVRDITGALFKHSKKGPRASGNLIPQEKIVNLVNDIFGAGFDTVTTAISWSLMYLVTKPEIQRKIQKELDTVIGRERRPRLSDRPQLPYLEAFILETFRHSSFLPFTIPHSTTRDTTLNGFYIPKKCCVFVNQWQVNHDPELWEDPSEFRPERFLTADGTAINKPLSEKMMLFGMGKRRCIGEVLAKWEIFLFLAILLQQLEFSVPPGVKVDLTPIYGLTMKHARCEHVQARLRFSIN
Luciferin 4-monooxygenase (Photinus pyralis), sequence (P08659 whole entry, looked up): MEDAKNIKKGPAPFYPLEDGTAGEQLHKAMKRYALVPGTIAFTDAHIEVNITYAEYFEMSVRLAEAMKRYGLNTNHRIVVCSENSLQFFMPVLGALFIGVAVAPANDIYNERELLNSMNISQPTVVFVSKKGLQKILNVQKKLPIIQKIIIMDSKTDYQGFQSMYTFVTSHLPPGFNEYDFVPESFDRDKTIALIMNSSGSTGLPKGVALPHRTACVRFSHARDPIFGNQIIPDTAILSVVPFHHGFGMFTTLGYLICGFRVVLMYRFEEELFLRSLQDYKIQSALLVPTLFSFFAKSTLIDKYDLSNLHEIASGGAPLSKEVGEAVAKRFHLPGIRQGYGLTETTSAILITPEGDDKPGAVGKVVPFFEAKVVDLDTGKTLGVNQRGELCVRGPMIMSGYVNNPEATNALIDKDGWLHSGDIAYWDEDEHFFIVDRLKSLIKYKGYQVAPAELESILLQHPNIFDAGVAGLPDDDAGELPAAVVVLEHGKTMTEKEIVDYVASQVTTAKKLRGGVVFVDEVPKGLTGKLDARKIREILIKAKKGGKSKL
Cytochrome P450 2D6 (Homo sapiens), sequence (P10635 whole entry, looked up): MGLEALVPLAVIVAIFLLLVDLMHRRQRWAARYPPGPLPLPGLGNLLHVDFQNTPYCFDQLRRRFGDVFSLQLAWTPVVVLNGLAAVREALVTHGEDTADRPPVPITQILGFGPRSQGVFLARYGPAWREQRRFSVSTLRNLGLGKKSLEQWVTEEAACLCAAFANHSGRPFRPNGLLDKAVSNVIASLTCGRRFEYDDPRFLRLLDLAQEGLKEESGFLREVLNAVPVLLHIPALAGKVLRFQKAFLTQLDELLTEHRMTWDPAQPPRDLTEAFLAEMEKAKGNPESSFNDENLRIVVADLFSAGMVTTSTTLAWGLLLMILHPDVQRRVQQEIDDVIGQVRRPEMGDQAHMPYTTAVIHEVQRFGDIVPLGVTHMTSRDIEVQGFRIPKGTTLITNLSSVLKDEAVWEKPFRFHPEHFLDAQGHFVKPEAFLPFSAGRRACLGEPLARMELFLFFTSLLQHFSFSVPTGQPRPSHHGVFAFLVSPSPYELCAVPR

As for `C[C@@H]1O[C@H](O[C@@H]2[C@H](C)O[C@H](O[C@@H]3[C@H](C)O[C@H](O[C@H]4CC[C@]5(C)[C@@H](CC[C@@H]6[C@H]5C[C@@H](O)[C@]5(C)[C@@H](C7=CC(=O)OC7)CC[C@]65O)C4)C[C@@H]3O)C[C@@H]2O)C[C@H](O)[C@@H]1O`, the Potency entry in [1] and in [4] was “inactive” throughout. Also, the Potency in [2] and in assay [3] was greater than 20.6 µM throughout. For the same compound, in assay [5], the outcome was inactive.
As to `C[C@@](N)(C(=O)O)c1cccc(CC(=O)O)c1`, the Potency in [2] and in assay [3] was greater than 46 µM in each case. Moreover, the Potency entry in assay [4] is “inactive”. For the same compound, the compound was called inactive in [5] and in assay [6].
As for `O=C1C=CC(=O)c2c1ccc1c2ccc2ccccc21`, in assay [7], the activity change, negative = inhibition was -25.7% (active). In addition, the Potency in assay [2] and in [3] was greater than 20.6 µM throughout. The Potency entry in assay [4] is “inactive”. For the same compound, in [5], the outcome was inactive.
Turning to `COC(=O)C1=C(C)NC(C)=C(C(=O)OCCN(C)Cc2ccccc2)[C@H]1c1cccc([N+](=O)[O-])c1`, the compound was called inactive in assay [8] and in assay [5]. The Potency in assay [3] is greater than 20.6 µM. Besides, the Potency result in assay [4] was “inactive”.
On to `Cc1ccnc(N)c1`, for which the Potency entry in [1] was “inactive”. The Potency in assay [3] was greater than 46 µM. The compound was classed as inactive in assay [6].
Take `COc1ccc(-c2cc(=O)c3c(O)cc(O)cc3o2)cc1`: the Potency in assay [2] is greater than 20.6 µM; in assay [3], greater than 20.6 µM; in [9], 2.51 µM (active) and 7.94 µM (active) and 3.16 µM (active). The Potency entry in assay [4] and in [10] was “inactive” throughout. In addition, the outcome in [5] and in assay [6] was inactive.
With `CO[C@@H]1CC[C@@]2(C)[C@@H](CC[C@@]3(C)[C@H]2CC=C2[C@H]4CC(C)(C)[C@H](O)[C@@H](OC(C)=O)[C@]4(CO)[C@H](O)C[C@]23C)[C@@]1(C)CO` (tested in a mixture with another compound), the Potency entry in assay [1] and in [4] was “inactive” in each case. Also, the Potency in [2] and in assay [3] was greater than 20.6 µM in each case. In assay [5], the compound was called inactive.
With `CCN(CC)[C@@H](C)CN1c2ccccc2Sc2ccccc21`, the Potency is 0.501 µM (active) in [1], greater than 20.6 µM in assay [2], 0.158 µM (active) in assay [11] and 5.73 µM (active) in the assay with GB4. Besides, the result in assay [8], in assay [5] and in [13] was inactive. The Potency entry (in assay [4]; in assay [12]; in [14]; in the assay with CP215) was “inactive” in each case.
With `CN1CCC[C@@H](CC2c3ccccc3Sc3ccccc32)C1`, the Potency result in assay [1], in assay [4] and in assay [12] was “inactive” each time. The activity change, negative = inhibition in assay [7] is -49.6% (active). In addition, the compound was called inactive in [8] and in assay [5]. Further, the Potency is greater than 20.6 µM in assay [2]; greater than 20.6 µM in assay [3]; 0.316 µM (active) in [11]; 3.98 µM (active) in the assay on 7G8; 2.28 µM (active) in the assay with DIV14; 1.44 µM (active) in the assay on W2.
As for `CO[C@]1(NC(=O)[C@H](C(=O)O)c2ccc(O)cc2)C(=O)N2C(C(=O)O)=C(CSc3nnnn3C)CO[C@H]21`, the Potency result (in assay [1]; in [4]; in [12]; in assay [14]; with 7G8; in the assay on CP215) was “inactive” in each case. The Potency entry with DFO2036, in the assay on DIV14, in the assay with GB4 and with W2 was “inactive” throughout. The activity change, negative = inhibition in [7] is 6.17%. In addition, the call in assay [8] and in assay [13] was inactive. Moreover, the Potency in assay [2] and in assay [3] was greater than 20.6 µM in each case.
